In the OligoGym collection:

These sequences were tested against ORC1 (assay: pooled miR-30 sensor sort-seq; sequence = guide strand). Settings: shRNA.
Further: reference of the scale not given here.

Sequence	sensor-assay potency score (higher = more potent)
TTTTCGAAGCTGCAATTCGGGT	-1.44
TACAGCAGAAACATGCAGCCTC	0.436
TTTCGATCCAACAAGGGCCTGC	0.15
TAGAGGTCGCTTCATTCTGGGC	-1.24
TTTACTATTACCTAGAAACCGA	-0.315
TCAATCAACACAAACTGTCCAA	0.619
TTTGGTAGTGCAGTTTTCGATC	-0.734
TAGAGTCTGAAATCTCTGCTGC	0.498
TTGCACATAGACTTGGTGGGGC	0.793
TCTCGGTGGAACAACCTTCTGT	-0.225
TAAGAGAGTCCAGTCTCTCTGG	-0.254
TCATTTTTCAGATTCGTCGGTA	0.261

What follows are sequences tested against ORM2 in the same assay as above. Settings: shRNA.

Sequence	sensor-assay potency score (higher = more potent)
TACATGACATCTGACCTGGGAA	-0.156
ATCAAGGTCTTGGTGTCCCTAA	-0.929
TGGACATTCAGGTAACTGGAGT	-0.96
TCATCGTCCAGGTAGGAACCAA	-0.639
TAGAAGCACTGGTTCTGGCGGG	-0.234
TGTACATGACATCTGACCTGGG	0.548
TTATAGAAGCACTGGTTCTGGC	-0.114
TTCTTCTCATCGTCCAGGTAGG	-0.591
TAAGGAACAGCAGGTGAGCAAC	-1.17
TGGAGTTATAGAAGCACTGGTT	-0.607
TTATCCTTTTTCCAGTCGGTGT	-1.32
GTGTACATGACATCTGACCTGG	-0.944

What follows are sequences tested against OSBP2 in the same assay as above. Settings: shRNA.

Sequence	sensor-assay potency score (higher = more potent)
TTGCCCAGCACGAACCAGCGGC	-0.788
ATCTAGTACATTGTCTGCTGAG	-0.399
TTGATCATAGCATTGGATGTGA	0.46
TTGTGAACAGTTGAGGTGCTCT	-0.621
TTGACTTTGGATGAACCCTTGG	-0.284
TCTAGTACATTGTCTGCTGAGC	-0.715
TTCAGTACTAAATTGAGTGCAT	0.314
TTCTCTTCCTCCGAGCTGCAGC	-0.929
TAAGTGGATGGCACCTAGCGGC	-0.606
TAGGAGGACACAGAGAAGGCGG	-0.227
TTGGAGAACACGTAGTGCGCAG	-0.163
TACACTGTCTTCTGCTTCCCGT	-0.671

The sequences below were run against OSBPL11 in the same assay as above. Settings: shRNA.

Sequence	sensor-assay potency score (higher = more potent)
TACATTCTGCATAAAATCCTGA	0.486
TTAAGTCTCTTTGTTGTCCTTC	0.3
AATAGCTTCAGTATGATGCTGT	0.478
TTACACACATCTTCCTCTCTGT	0.858
